In ChEMBL document CHEMBL1961873, “Compounds: GSK PKIS; Assays: Nanosyn kinase panel” (2012):

Legend:
[1] = molecular target: Tyrosine-protein kinase CSK (Homo sapiens) (UniProt P41240); conditions: at 1 µM;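 also: each value is an averaged inhibition reading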
[2] = molecular target: T1, Discoidin domain-containing receptor 2 (Homo sapiens) (UniProt Q16832); conditions: at 0.1 µM
T1 sequence (whole entry): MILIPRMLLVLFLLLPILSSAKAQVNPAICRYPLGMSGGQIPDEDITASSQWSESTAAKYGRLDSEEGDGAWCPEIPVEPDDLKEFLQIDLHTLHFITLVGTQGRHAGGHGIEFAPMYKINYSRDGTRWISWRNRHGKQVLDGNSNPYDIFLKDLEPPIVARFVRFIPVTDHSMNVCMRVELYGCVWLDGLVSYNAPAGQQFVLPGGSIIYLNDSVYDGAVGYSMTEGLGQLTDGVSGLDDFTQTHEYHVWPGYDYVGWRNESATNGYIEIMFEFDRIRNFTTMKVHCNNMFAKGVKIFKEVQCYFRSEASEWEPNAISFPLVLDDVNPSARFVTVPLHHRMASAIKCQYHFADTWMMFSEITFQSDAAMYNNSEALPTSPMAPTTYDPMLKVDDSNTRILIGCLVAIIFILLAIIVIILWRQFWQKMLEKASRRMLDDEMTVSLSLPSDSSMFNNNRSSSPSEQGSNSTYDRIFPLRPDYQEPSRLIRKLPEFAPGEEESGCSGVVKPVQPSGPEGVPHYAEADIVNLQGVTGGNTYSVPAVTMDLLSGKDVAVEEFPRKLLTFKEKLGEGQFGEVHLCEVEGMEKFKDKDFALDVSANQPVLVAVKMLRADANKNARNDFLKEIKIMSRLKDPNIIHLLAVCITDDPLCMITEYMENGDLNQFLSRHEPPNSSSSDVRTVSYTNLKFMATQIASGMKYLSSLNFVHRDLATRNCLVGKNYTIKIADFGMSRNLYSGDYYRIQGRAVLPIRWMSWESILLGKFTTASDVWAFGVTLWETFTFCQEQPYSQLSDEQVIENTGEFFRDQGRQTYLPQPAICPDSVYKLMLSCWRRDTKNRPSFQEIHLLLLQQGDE

[3] = molecular target: T1, Discoidin domain-containing receptor 2 (Homo sapiens); conditions: at 1 µM
[4] = molecular target: Epidermal growth factor receptor (Homo sapiens) (UniProt P00533); conditions: at 0.1 µM
[5] = molecular target: Epidermal growth factor receptor (Homo sapiens) (UniProt P00533); conditions: at 1 µM
[6] = test system: Epidermal growth factor receptor (Homo sapiens), P00533 [L858R]; conditions: at 0.1 µM
[7] = test system: Epidermal growth factor receptor (Homo sapiens), P00533 [L858R]; conditions: at 1 µM
[8] = test system: Epidermal growth factor receptor (Homo sapiens), P00533 [L861Q]; conditions: at 0.1 µM
[9] = test system: Epidermal growth factor receptor (Homo sapiens), P00533 [L861Q]; conditions: at 1 µM
[10] = test system: Epidermal growth factor receptor (Homo sapiens), P00533 [T790M]; conditions: at 0.1 µM
[11] = test system: Epidermal growth factor receptor (Homo sapiens), P00533 [T790M]; conditions: at 1 µM
[12] = test system: Epidermal growth factor receptor (Homo sapiens), P00533 [L858R,T790M]; conditions: at 0.1 µM
[13] = test system: Epidermal growth factor receptor (Homo sapiens), P00533 [L858R,T790M]; conditions: at 1 µM
[14] = molecular target: Ephrin type-A receptor 2 (Homo sapiens) (UniProt P29317); conditions: at 0.1 µM
[15] = molecular target: Ephrin type-A receptor 2 (Homo sapiens) (UniProt P29317); conditions: at 1 µM
[16] = molecular target: T2, Ephrin type-A receptor 3 (Homo sapiens) (UniProt P29320); conditions: at 0.1 µM
T2 sequence (whole entry): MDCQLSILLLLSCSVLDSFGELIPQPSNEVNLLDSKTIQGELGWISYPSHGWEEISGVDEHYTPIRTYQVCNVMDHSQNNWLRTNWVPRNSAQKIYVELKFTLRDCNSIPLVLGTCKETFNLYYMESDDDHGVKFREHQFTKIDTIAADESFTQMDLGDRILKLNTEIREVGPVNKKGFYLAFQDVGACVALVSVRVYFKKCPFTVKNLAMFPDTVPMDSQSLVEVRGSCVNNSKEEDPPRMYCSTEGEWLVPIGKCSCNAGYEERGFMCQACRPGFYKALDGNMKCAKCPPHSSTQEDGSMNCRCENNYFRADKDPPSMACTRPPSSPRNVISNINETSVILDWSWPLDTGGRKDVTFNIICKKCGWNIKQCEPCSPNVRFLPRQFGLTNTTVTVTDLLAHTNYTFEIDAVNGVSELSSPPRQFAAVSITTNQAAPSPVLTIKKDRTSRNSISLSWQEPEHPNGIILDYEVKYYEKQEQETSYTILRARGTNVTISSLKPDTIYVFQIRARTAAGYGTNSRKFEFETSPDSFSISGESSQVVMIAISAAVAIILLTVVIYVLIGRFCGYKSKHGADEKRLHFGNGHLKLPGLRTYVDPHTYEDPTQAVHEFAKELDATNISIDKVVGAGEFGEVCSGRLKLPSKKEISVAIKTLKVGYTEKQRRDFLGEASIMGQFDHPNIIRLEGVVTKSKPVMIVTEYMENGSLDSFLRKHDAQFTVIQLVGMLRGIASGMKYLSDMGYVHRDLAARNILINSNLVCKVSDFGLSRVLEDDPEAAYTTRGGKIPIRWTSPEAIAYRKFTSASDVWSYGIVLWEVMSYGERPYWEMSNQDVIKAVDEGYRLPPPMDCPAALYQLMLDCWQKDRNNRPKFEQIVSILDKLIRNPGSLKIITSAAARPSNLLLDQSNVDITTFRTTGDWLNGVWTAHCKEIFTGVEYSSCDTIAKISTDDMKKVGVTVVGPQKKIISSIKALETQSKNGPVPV

[17] = molecular target: T2, Ephrin type-A receptor 3 (Homo sapiens); conditions: at 1 µM
[18] = molecular target: Ephrin type-A receptor 4 (Homo sapiens) (UniProt P54764); conditions: at 0.1 µM
[19] = molecular target: Ephrin type-A receptor 4 (Homo sapiens) (UniProt P54764); conditions: at 1 µM
[20] = molecular target: T3, Ephrin type-B receptor 2 (Homo sapiens) (UniProt P29323); conditions: at 0.1 µM;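 also: reported as mean inhibition of EPHB2, from the GSK PKIS dataset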
T3 sequence (whole entry): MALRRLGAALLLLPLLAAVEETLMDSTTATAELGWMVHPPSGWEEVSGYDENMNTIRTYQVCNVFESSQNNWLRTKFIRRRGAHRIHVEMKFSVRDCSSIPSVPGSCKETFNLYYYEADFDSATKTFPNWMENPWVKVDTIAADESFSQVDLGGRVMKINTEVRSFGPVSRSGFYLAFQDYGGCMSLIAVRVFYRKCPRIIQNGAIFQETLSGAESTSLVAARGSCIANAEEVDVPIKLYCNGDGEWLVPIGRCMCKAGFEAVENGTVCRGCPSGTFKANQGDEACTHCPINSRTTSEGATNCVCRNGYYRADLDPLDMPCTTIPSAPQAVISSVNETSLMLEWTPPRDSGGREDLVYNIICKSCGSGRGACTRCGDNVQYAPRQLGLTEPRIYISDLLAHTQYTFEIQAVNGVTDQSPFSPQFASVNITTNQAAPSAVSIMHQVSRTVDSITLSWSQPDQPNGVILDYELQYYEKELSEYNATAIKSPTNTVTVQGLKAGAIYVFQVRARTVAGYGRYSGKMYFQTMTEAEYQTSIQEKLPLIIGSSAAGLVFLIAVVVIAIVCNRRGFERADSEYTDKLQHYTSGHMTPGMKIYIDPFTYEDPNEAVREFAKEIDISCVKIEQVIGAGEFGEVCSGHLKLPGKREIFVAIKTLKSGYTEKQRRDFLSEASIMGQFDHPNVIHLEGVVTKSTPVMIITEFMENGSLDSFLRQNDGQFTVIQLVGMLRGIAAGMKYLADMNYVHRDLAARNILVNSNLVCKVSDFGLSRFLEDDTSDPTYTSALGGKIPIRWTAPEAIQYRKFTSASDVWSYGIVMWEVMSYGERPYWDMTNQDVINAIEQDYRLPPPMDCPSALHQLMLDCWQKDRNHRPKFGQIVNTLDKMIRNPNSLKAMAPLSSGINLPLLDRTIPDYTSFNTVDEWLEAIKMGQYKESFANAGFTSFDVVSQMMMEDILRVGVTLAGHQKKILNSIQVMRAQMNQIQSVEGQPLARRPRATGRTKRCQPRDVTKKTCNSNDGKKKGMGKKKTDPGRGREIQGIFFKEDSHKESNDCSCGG

Ephrin type-A receptor 2 (Homo sapiens), sequence (P29317 whole entry): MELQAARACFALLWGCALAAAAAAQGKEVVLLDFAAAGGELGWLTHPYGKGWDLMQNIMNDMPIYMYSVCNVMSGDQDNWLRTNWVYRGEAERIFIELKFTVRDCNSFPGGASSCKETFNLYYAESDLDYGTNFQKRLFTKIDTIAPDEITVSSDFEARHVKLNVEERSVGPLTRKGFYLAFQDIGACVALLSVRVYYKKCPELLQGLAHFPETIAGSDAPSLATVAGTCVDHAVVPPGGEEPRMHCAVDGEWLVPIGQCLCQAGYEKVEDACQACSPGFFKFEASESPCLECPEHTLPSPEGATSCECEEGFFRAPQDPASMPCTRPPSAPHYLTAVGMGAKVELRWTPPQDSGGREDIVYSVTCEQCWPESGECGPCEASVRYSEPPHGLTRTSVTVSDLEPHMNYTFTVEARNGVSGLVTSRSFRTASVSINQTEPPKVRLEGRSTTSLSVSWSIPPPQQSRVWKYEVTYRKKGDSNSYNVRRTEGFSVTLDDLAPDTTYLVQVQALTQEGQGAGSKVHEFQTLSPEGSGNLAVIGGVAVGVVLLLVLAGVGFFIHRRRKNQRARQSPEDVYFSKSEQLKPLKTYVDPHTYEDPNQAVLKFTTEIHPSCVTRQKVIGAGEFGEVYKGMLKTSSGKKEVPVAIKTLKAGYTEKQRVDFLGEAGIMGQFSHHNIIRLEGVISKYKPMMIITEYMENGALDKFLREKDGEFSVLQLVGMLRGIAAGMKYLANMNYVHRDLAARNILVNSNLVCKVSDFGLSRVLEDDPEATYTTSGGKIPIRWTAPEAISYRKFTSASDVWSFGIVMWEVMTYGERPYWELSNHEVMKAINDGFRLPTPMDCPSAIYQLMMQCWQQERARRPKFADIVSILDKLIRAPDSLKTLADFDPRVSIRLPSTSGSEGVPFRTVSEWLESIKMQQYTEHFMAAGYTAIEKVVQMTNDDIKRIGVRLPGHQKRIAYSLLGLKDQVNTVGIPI
Epidermal growth factor receptor (Homo sapiens), P00533 [L858R,T790M], sequence (P00533 whole entry T790M/L858R, looked up): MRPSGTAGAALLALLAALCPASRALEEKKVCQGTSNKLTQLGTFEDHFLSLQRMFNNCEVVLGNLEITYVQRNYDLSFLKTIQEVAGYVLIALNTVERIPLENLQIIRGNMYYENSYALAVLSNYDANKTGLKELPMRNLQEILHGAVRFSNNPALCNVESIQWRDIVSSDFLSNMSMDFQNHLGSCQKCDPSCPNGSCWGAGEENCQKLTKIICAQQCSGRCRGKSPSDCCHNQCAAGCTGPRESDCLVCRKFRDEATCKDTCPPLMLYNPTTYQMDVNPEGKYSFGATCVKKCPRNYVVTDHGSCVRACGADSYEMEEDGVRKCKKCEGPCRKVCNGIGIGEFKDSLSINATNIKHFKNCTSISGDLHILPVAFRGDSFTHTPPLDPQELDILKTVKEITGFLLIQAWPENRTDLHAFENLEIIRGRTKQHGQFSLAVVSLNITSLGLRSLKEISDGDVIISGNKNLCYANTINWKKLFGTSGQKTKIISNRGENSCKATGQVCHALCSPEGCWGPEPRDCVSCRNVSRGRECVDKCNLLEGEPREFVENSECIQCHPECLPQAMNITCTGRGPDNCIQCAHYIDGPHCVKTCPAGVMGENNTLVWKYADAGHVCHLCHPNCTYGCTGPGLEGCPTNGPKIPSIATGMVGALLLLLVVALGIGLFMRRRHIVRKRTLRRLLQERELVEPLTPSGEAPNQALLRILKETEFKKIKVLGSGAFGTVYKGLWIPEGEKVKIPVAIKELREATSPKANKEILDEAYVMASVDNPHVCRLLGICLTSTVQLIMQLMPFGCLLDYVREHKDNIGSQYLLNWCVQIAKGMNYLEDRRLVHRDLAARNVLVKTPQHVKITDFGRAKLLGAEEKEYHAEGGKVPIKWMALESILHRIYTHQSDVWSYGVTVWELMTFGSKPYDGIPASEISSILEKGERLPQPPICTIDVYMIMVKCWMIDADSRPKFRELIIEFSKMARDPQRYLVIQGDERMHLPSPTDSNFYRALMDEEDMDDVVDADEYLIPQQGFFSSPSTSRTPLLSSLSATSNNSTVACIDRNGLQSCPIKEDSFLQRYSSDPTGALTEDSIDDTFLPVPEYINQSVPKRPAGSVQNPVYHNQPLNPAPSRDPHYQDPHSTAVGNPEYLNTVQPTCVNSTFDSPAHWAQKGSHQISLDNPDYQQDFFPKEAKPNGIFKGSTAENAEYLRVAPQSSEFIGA
Ephrin type-A receptor 4 (Homo sapiens), sequence (P54764 whole entry): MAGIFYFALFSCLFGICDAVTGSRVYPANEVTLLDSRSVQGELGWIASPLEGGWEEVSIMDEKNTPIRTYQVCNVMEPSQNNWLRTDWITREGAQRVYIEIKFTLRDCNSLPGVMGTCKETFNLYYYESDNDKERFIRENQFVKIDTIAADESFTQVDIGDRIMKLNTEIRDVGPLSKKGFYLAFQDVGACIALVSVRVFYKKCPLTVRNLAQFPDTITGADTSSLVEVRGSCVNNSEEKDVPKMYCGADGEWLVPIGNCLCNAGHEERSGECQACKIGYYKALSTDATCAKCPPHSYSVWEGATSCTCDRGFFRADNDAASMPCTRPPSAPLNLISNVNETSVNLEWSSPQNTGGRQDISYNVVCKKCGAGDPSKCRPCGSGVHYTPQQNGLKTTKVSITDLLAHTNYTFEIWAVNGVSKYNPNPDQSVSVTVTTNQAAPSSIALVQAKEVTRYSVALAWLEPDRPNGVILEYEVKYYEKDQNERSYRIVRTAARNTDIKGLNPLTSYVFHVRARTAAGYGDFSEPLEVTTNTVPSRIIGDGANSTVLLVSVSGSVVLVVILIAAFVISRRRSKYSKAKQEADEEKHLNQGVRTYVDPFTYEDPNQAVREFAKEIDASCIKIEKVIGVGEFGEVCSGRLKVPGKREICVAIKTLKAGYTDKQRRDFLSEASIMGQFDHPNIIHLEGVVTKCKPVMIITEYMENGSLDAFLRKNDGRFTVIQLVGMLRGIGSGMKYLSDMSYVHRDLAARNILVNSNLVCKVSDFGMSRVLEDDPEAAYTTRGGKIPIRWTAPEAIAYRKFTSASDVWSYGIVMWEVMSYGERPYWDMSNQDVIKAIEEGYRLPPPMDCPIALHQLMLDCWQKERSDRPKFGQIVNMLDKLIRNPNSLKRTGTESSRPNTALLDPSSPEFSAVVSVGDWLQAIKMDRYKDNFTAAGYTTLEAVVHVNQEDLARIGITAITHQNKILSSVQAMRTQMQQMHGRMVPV
Epidermal growth factor receptor (Homo sapiens), P00533 [L858R], sequence (P00533 whole entry L858R): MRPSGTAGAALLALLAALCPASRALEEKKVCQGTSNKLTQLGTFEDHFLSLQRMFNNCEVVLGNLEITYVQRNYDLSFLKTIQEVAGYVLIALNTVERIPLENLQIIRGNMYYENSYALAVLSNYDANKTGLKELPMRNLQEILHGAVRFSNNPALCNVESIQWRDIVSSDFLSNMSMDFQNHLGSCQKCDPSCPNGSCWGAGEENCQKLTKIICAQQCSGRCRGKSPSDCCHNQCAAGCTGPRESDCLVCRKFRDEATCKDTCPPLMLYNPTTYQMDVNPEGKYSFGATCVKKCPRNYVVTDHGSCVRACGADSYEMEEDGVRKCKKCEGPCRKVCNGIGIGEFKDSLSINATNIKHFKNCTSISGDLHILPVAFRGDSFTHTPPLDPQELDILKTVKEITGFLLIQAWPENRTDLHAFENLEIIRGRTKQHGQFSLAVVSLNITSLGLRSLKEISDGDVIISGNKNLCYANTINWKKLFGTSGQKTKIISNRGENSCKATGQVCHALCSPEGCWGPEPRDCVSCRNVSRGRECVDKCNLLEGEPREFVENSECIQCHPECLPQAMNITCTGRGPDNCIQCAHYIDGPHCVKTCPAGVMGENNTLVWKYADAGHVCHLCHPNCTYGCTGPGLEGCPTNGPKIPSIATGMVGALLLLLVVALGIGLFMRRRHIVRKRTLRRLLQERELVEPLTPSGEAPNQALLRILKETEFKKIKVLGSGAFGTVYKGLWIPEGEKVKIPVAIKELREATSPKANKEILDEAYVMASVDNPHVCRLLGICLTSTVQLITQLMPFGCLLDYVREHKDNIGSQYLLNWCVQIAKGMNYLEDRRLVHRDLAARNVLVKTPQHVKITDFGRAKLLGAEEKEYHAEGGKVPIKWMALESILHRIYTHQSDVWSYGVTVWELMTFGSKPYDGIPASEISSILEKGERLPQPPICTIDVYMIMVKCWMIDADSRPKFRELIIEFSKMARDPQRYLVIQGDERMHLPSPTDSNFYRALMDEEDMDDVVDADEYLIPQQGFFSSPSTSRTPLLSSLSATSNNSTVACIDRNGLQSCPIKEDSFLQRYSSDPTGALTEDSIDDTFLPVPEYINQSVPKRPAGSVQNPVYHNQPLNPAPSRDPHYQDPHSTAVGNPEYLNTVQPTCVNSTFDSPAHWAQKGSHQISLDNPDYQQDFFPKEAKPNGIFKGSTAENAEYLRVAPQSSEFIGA
Tyrosine-protein kinase CSK (Homo sapiens), sequence (P41240 2-450 limits assumed): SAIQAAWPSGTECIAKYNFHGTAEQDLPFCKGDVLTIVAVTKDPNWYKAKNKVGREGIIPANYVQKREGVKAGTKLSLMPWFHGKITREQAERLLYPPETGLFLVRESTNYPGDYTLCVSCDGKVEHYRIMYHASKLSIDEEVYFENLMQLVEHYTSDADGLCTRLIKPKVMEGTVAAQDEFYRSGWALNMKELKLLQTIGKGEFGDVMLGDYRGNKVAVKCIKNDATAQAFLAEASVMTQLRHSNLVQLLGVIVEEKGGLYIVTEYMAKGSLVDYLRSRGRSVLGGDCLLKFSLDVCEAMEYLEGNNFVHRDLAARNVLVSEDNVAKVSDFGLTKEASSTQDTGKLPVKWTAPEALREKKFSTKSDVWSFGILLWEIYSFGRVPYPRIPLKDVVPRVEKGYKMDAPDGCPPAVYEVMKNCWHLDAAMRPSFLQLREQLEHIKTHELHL

| SMILES | inhibition [1] | inhibition [2] | inhibition [3] | inhibition [4] | inhibition [5] | inhibition [6] | inhibition [7] | inhibition [8] | inhibition [9] | inhibition [10] | inhibition [11] | inhibition [12] | inhibition [13] | inhibition [14] | inhibition [15] | inhibition [16] | inhibition [17] | inhibition [18] | inhibition [19] | inhibition [20] |
| --- | --- | --- | --- | --- | --- | --- | --- | --- | --- | --- | --- | --- | --- | --- | --- | --- | --- | --- | --- | --- |
| CCn1c(-c2nonc2N)nc2cncc(C(=O)N3CC[C@H](N)C3)c21 | 5.06% | 1.43% | 1.61% | 0.8% | 2.64% | 3.22% | 5.35% | 3.58% | 4.5% | 2.65% | 3.15% | 1.56% | 1.95% | -0.29% | -0.49% | 4.99% | 5.74% | 9.5% | 10% | 5.01% |
| NC(=O)c1ccc(-c2nc(-c3ccccn3)c(-c3ccc4c(c3)OCO4)[nH]2)cc1 | 6.81% | 2.6% | 4.42% | 2.11% | 4.7% | 4.74% | 3.79% | 2.1% | 2.01% | -0.51% | 1.62% | 3.52% | -0.97% | -0.18% | -0.13% | 3.83% | 1.89% | 7.63% | 7.96% | 6.11% |
| NCc1ccc(-c2nc(-c3ccc(Cl)c(O)c3)c(-c3ccncc3)[nH]2)cc1 | 7.83% | 0.6% | 9.1% | 4.77% | 21.8% | 1.78% | 31.9% | 1.15% | 13.5% | -0.03% | 0.46% | 0.24% | 5.04% | 2.14% | 8.19% | 3.13% | 2.67% | 4.74% | 21.9% | -0.39% |
| O=C1Nc2ccc(C(=O)c3ccco3)cc2C1=Cc1cc(Cl)c(O)c(Cl)c1 | 7.85% | 2.1% | 6.8% | 1.89% | 5.16% | 4.06% | 13.7% | 3.88% | 19.6% | 1.42% | 1.86% | 1.63% | 4.94% | -2.48% | -0.21% | 2.92% | 6.1% | 8.25% | 14.3% | 10.7% |
| Cc1nnc(-c2ccc(C)c(-c3ccc(C(=O)Nc4cccc(C#N)c4)cc3)c2)o1 | 6.38% | 1.45% | 1.83% | 6.74% | 8.18% | 0.95% | 3.01% | 1.88% | 2.37% | 1.41% | 2.44% | 0.19% | 2.34% | -0.29% | -0.3% | 4.6% | 2.95% | 6.99% | 4.3% | 5.86% |
| O=C(Nc1n[nH]c2nc(-c3ccco3)c(Br)cc12)C1CC1 | 4.14% | 0.37% | 2.85% | 2.5% | 5.12% | 3.62% | 0.54% | 0.96% | 1.89% | 1.4% | -0.71% | 5.44% | 0.25% | 1.53% | 1.29% | 6.55% | 4.24% | 7.41% | 2.95% | 7.31% |
